In all, about 310,000 compounds went through this assay and about 1,300 (0.42%) were called active. The sample holds actives, similar compounds and a random draw of the others, so the mix is not that of the screen.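 The calls were made as follows: active = B-score of calcium response area above 5 SD of library B-scores, with initial fluorescence ratio within 5 SD of library; inactive = the rest.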

Sequence of Short transient receptor potential channel 4 (Mus musculus) (Q9QUQ5 whole entry, looked up): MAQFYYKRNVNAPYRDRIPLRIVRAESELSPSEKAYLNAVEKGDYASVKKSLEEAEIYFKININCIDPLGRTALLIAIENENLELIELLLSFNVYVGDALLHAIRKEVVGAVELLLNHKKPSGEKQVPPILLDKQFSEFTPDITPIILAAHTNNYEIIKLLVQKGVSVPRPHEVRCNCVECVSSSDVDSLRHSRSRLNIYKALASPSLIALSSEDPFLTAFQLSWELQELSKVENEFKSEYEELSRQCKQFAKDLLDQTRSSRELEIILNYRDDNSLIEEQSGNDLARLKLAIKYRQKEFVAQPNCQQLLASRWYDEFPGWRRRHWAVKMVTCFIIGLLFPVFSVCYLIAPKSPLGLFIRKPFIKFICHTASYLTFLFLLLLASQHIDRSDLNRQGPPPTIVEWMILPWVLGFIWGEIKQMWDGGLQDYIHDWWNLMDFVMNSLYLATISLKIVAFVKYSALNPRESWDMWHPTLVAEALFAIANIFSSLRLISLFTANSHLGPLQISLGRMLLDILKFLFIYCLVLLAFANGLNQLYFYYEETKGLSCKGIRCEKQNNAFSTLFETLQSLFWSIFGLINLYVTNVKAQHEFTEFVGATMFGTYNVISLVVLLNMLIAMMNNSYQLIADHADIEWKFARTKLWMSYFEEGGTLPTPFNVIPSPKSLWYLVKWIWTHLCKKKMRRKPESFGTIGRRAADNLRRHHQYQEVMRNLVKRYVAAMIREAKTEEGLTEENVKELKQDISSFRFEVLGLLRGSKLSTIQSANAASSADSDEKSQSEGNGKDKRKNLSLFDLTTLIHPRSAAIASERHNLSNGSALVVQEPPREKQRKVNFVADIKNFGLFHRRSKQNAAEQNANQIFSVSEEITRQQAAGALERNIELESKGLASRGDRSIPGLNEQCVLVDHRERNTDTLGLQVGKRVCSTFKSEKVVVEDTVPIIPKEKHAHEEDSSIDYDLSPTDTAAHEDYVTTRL

The experiment has as its target Short transient receptor potential channel 4 (Mus musculus) (UniProt Q9QUQ5). Kind of experiment: TRPC4 channel potentiators under submaximal DAMGO – cell-based, mouse TRPC4beta, HEK293 mu-opioid, Fluo-4 calcium, primary screen (AID 2227).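 As to B-score: B-score of integrated fluorescence ratio over time as area under calcium response.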 The conditions noted are these: DAMGO EC20, Fluo-4 Ca2+ flux, at 10 µM; hits give high values. A general note: A change in cytosolic calcium serves as a functional read-out for many receptors and channels.
For `COC(=O)c1ccc(C(=O)OC)c(NC(=S)N2CCN(c3cc(Cl)ccc3C)CC2)c1`, the B-score result is “inactive”.
With `CCCCn1c(N)c(N(CC(C)C)C(=O)c2cccc(S(=O)(=O)N3CC(C)OC(C)C3)c2)c(=O)[nH]c1=O` (centres undefined), the B-score result is “inactive”.
With `Cc1ccc(CN2CCN(/N=C/c3cccnc3)CC2)c(C)c1` the figure was 12 (active); with `O=C(/C=C/c1ccc(Cl)c([N+](=O)[O-])c1)c1cccnc1`, “inactive”; with `CCc1c(C)nc(N)n2c(SCC(=O)NC3CCCCC3)nnc12`, “inactive”.
Take `COc1ccccc1CNC(=O)C1CCN(S(=O)(=O)c2ccc3c(c2)CC(C)N3C(=O)C2CC2)CC1` (centres undefined): the B-score entry was “inactive”.
The entry for `CCOC(=O)N1CCN(CCC(=O)Nc2ccccc2)CC1` is “inactive”; for `COC(=O)c1ccccc1N=Nc1c(C)[nH][nH]c1=O` it is 59 (active); for `C=CCn1c(SCC(=O)/C(C#N)=C(\C)N)nc2sc(C)c(C)c2c1=O` it is “inactive”.
With `COc1cc(C(=O)N2CCN(C)CC2)cc(OC)c1OC`, the B-score entry was “inactive”.
With `COc1cc(NS(=O)(=O)c2ccc(NC(=S)NC(=O)c3ccccc3)cc2)nc(OC)n1` the entry was “inactive”; with `OCCNc1nc2ccccc2n1-c1ncnc2sc3c(c12)CCC3`, “inactive”; with `O=S(=O)(NCCc1ccccc1)c1ccccc1`, “inactive”.
The entry for `CC(=O)OCCOCn1cnn2c(=O)c(Br)c(C)nc12` is “inactive”; for `Cc1ccc(S(=O)(=O)N2CCN(C(=O)Cc3sc(C)nc3-c3ccc(F)cc3)CC2)c(C)c1` it is “inactive”; for `CN(C)CCNc1ccc(-c2n[nH]c(=O)c3ccccc23)cc1[N+](=O)[O-]` it is “inactive”.
With `CN(C)CCn1c(=S)[nH]c2ccc(Cl)cc2c1=O` the figure was 14 (active); with `CCc1ccc(/C=N/NC(=O)c2nnn(-c3nonc3N)c2CN2CCc3ccccc32)cc1`, “inactive”.
On to `NC(=O)C1=C[C@@H](c2csc3ccccc23)C[C@@H](OCc2ccc(CO)cc2)O1`, for which the B-score result was “inactive”.
With `COc1ccccc1NC(=O)c1cc(Cl)nc2ccccc12` the entry was “inactive”.
With `NS(=O)(=O)c1ccc(NC(=O)COC(=O)c2cc3ccccc3oc2=O)cc1` the entry was “inactive”; with `CC(C)c1nc(CNC(=O)CC2C(=O)NCCN2Cc2cccc(F)c2F)cs1` (centres undefined), “inactive”; with `COc1ccc(CSc2nnnn2-c2ccc(C(=O)O)cc2)cc1`, “inactive”.
The figure for `COC(=O)c1cc(N2CCNCC2)nc2ccccc12` is 39 (active); for `COC(=O)c1cc(C(=O)OCC(=O)Nc2cc(C)on2)cc([N+](=O)[O-])c1` it is “inactive”.
For the compound `NC(=O)CSc1nnc(NC(=O)c2ccc3ccccc3c2)s1`, the B-score result was “inactive”.
`O=C(NCc1cccc(Cl)c1)C1CCC(=O)N(C2CC2)C1` (centres undefined): the B-score entry was “inactive”.
The figure for `CCc1c(C)nc2c(-c3ccccc3)c(C)nn2c1Nc1ccc(NC(C)=O)cc1` is 27 (active); for `Cc1cc(C(=O)Nc2ccccc2N2CCOCC2)c2ccccc2n1` it is “inactive”.
Turning to `O=C(/C=C/c1ccc(OCc2c(F)cccc2Cl)cc1)N1CCOCC1`, the B-score entry is “inactive”.
With `COc1ccc(-c2nnn(CC(=O)N(CCO)C(C(=O)NC3CCCC3)c3ccc(F)cc3)n2)cc1` (centres undefined) the entry was “inactive”; with `O=C(N/N=C/c1ccc(Cl)cc1)c1nc2ccc([N+](=O)[O-])cc2c(=O)[nH]1`, “inactive”.
The entry for `COc1cc(NC(=O)NCC2CCN(Cc3ccc(C)cc3)CC2)cc(OC)c1OC` is “inactive”.
With `COc1ccc(S(=O)(=O)NCCCc2ccccc2)cc1`, the B-score is 32 (active).
In the case of `CCOc1cc(C(=S)N2CCOCC2)ccc1O`, the B-score entry is “inactive”.
With `COc1cccc(NC(=O)CSc2nccn(-c3ccc4c(c3)OCCO4)c2=O)c1` the entry was “inactive”; with `Oc1c(Br)cccc1/C=N/Nc1c(F)c(F)c(F)c(F)c1F`, 11 (active); with `Cc1ccc(-c2nnn(CC(=O)N(CCO)C(C(=O)NC(C)(C)C)c3ccncc3)n2)cc1` (centres undefined), 10 (active).
With `CCOC(=O)N1CCN(C(=O)c2ccc(S(=O)(=O)Nc3cccc(C(F)(F)F)c3)cc2)CC1` the entry was “inactive”; with `Cc1[nH]n(-c2ccccc2)c(=O)c1N=Nc1ccccc1C(=O)N1CCCCC1`, “inactive”.
With `Cc1ccc(CN(CC(=O)NC2CCCCC2)C(=O)c2csnn2)cc1` the entry was “inactive”; with `N#Cc1cc([N+](=O)[O-])ccc1NCC1CCCO1` (centres undefined), “inactive”.
For `O=C(NNC(=O)C1C2CCC(C2)C1C(=O)O)c1ccc(Cl)cc1` (centres undefined), the B-score result is “inactive”.
The figure for `CCCOc1ccccc1C1CC(=O)Nc2cc3c(cc21)OCO3` (centres undefined) is 14 (active).
Take `Brc1ccccc1/C=N/Nc1nc2ccccc2o1`: the B-score result is “inactive”.
With `Cc1ccc(Cl)cc1NC(=O)CN1CCN(S(=O)(=O)N2CCOCC2)CC1`, the B-score result is “inactive”.
For `C=CCSc1nnc(N2C(=O)C(O)=C(C(=O)c3ccco3)C2c2ccc(F)cc2)s1` (centres undefined), the B-score entry is “inactive”.
With `Cc1ccc(C(=O)NCCc2nnc(SCC(=O)Nc3cccc(C(=O)O)c3)n2C)cc1`, the B-score result was “inactive”.
With `COc1ccccc1N(C)S(=O)(=O)c1ccc(C(=O)NC2CCCCCC2)cc1`, the B-score result was “inactive”.
Regarding `CCOC(=O)c1cc2cc3ccccc3cc2oc1=O`, the B-score was 13 (active).
The entry for `CN1CCC(=O)N([C@H](CO)Cc2ccccc2)CC1` is “inactive”; for `O=C(CN1CCN(c2ccccn2)CC1)N1CCc2ccccc21` it is “inactive”.
The figure for `CCCCCCn1cc(C(=O)O)c(=O)c2cc(F)c(N3CCCCC3)cc21` is 12 (active).
With `O=c1cc(N2CCCCC2)c(-c2ccccc2)nn1Cc1cccc(F)c1` the entry was “inactive”.
Consider `COC(=O)c1c(NC(=O)CN2CCN(S(=O)(=O)c3ccccc3[N+](=O)[O-])CC2)sc2c1CCC(C)C2` (centres undefined), for which the B-score entry was “inactive”.
As to `CC(=N\NC(=O)c1cc(Br)ccc1O)/C(=N/O)C(=O)Nc1ccccc1`, the B-score result was “inactive”.
On to `O=C1CSC(c2ccc(Cl)cc2)N1` (centres undefined), for which the B-score entry was “inactive”.
As to `CCCC(C)c1nnc(NC(=O)C2CC(=O)N(c3ccc(OCC)cc3)C2)s1` (centres undefined), the B-score result is “inactive”.
`CC(C)Oc1ccc(CC(=O)NNC(=S)Nc2ccc(Br)cc2)cc1`: the B-score entry was “inactive”.
Take `CCC(C)(C)NC(=O)c1cc([N+](=O)[O-])ccc1N1CCCCC1`: the B-score entry is “inactive”.
The entry for `CCn1cc(C(=O)NCC(=O)NC(C)(C)CO)c(=O)c2cc3c(cc21)OCO3` is “inactive”; for `Cc1ccccc1OC/C(O)=C(\C#N)c1nc2ccccc2[nH]1` it is “inactive”.
The entry for `O=C(Nc1cccc(Cl)c1N1CCOCC1)c1cccnc1` is “inactive”; for `Cc1cccc(Cn2c(N3CCN(c4ccccc4)CC3)nc3c2c(=O)n(C)c(=O)n3C)c1` it is 41 (active).
For `CN(C)c1ccc(/C=C2\NC(=S)N(Cc3ccccc3)C2=O)cc1`, the B-score is 14 (active).
Take `Oc1cccc(/C=N/Nc2ccc(Cl)nn2)c1O`: the B-score result was “inactive”.
With `COc1ccc(S(=O)(=O)n2cnc3ccccc32)c(C)c1` the entry was “inactive”; with `COC(=O)C1=C(C)NC2=C(C(=O)c3ccccc32)C1c1ccc(-c2ccc(C(=O)O)cc2)o1` (centres undefined), 16 (active); with `CCCCN(CC)C(=O)C1CCCN(S(=O)(=O)c2cccc3nsnc23)C1` (centres undefined), “inactive”.
With `Cc1ccc(Cl)cc1N1CCN(C(=O)c2cccc3c(=O)c(C)c(-c4ccccc4)oc23)CC1` the figure was 24 (active).
On to `COCCCNC(=O)/C=C/c1ccc(OCc2c(F)cccc2Cl)cc1`, for which the B-score result is “inactive”.
With `Cc1cccc(OCCCC(=O)Nc2ccc(S(=O)(=O)N3CCCC3)cc2)c1` the entry was “inactive”; with `O=C(Nc1nnc(SCc2c(Cl)cccc2Cl)s1)c1cccc([N+](=O)[O-])c1`, “inactive”; with `CC(Sc1nn(-c2ccc(Cl)cc2)c(=S)s1)C(=O)NCC1CCCO1` (centres undefined), “inactive”.
For the compound `Fc1ccccc1/C=N/Nc1cc(N2CCCCC2)ncn1`, the B-score entry was “inactive”.
On to `O=C(N/N=C/c1ccc(OCC2COCCO2)cc1)c1ccc(Br)cc1` (centres undefined), for which the B-score result is “inactive”.
With `O=C(NCCN1CCOCC1)c1cc(Sc2cccc(Cl)c2)nc2ccccc12` the entry was “inactive”; with `Cc1cccn2c(=O)c(/C=C(\C#N)C(N)=O)c(N3CCCCCC3)nc12`, 12 (active); with `O=C(O)c1ccc(Cn2c(=S)[nH]c3cc(Cl)ccc3c2=O)cc1`, “inactive”.
The entry for `CCC(=O)/C(=C(/O)c1ccccc1)c1nc2ccccc2[nH]1` is “inactive”; for `CCOC(=O)C(CC)/C(C)=N\NC(=O)c1cccc(C)c1` (centres undefined) it is “inactive”; for `CCOc1ccc(-c2nc(N)ncc2-c2ccccc2OC)c(O)c1` it is “inactive”.
As to `COC(=O)c1cc(S(=O)(=O)N2CCC(C(N)=O)CC2)oc1C`, the B-score entry is “inactive”.
For `COC(=O)C1=C(C)NC(=O)CC1c1ccccc1OC` (centres undefined), the B-score result is “inactive”.
With `Cc1c(C(=O)NCCN2C(=O)S/C(=C\c3cccs3)C2=O)cccc1[N+](=O)[O-]` the entry was “inactive”.
With `COc1ccc(/C=C2/S/C(=N/N=C3\CC4CCC3(C)C4(C)C)NC2=O)cc1` (centres undefined) the entry was “inactive”; with `O=C(NC1CC1)C1=C[C@H](c2c[nH]c3ccccc23)C[C@H](OCc2ccc(CO)cc2)O1`, 11 (active).
In the case of `COc1ccccc1OCc1ccc(C(=O)N2CCN(C)CC2)o1`, the B-score entry is “inactive”.
Turning to `CCCCn1c(=S)[nH]c2ccccc2c1=O`, the B-score result is “inactive”.
Turning to `COCCCNC(=S)NC(=O)c1ccccc1`, the B-score result was “inactive”.
Regarding `COCCCNC(=O)/C(C#N)=C/c1c(N2CCCCCC2)nc2ccccn2c1=O`, the B-score entry is “inactive”.
The entry for `O=C1/C(=C\c2ccsc2)NC(=S)N1c1ccccc1` is “inactive”; for `CC1=C(C(=O)OCC2CCCCC2)C(c2ccc(F)cc2)NC(=O)N1` (centres undefined) it is “inactive”; for `CCCCN(C)CCNC(=O)C1CCCN(S(=O)(=O)c2cccc3nsnc23)C1` (centres undefined) it is 25 (active).
In the case of `CC(=O)Nc1ccc(C(=O)CSc2nnc(Cc3ccccc3)o2)cc1`, the B-score entry is “inactive”.
With `Cc1cc(-c2ccccc2)n2nc(C)c(-c3ccccc3)c2n1` the entry was “inactive”; with `COc1cc2c(C(=O)N3CCN(C)CC3)c(CSc3ccccc3)n(C)c2cc1Br`, 18 (active); with `COc1ccccc1NC(=O)Nc1nc(CC(=O)Nc2ccccc2F)cs1`, “inactive”.
For the compound `C=CCc1cccc2cc(C(=O)OCC)c(=O)oc12`, the B-score result is “inactive”.
On to `COc1ccc(S(=O)(=O)NC(C)c2ccccc2)cc1C(=O)N1CCCCC1` (centres undefined), for which the B-score entry was “inactive”.
The entry for `O=c1c(-c2ccccc2Cl)c[nH]n1-c1ccccc1` is “inactive”; for `O=C(c1ccc(F)cc1)c1c[nH]c(C(=O)NCc2cccnc2)c1` it is “inactive”; for `CCN1CCN(c2c(Cl)cccc2NC(=O)c2ccc(Br)o2)CC1` it is 11 (active).
With `Brc1c(CSc2nncc3ccccc23)nc2ccccn12` the entry was “inactive”.

These data come from PubChem BioAssay AID2227 (Johns Hopkins Ion Channel Center, 2009).
